# Experimental data as given in the supplement of paper PMC8728848.
# Many of the other results were omitted from the sample, so the strongest signals are more common in it than they were.
# Experiments:
# Assay in all cases: glycan array binding signal (z-score within array); higher = stronger binding
# Conditions in all cases: glycan notation: IUPAC condensed, linker removed
# [1] = target: GalNAc(b1-3)Gal(a1-4)Gal(b1-4)GlcNAc(b1-3)Gal(b1-4)Glc
# Outline: (§1)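 Glycan array data came from 3228 arrays in the Consortium for Functional Glycomics database, and only arrays with an available protein sequence were kept. Glycan names were put into IUPAC-condensed notation, and columns mapping to the same glycan were averaged. The binding signal is a within-array Z-score, averaged across arrays of one protein sequence run at different concentrations or buffers and across linkers. A negative Z-score can be read as non-binding.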
# GalNAc(b1-4)GlcNAc = target: GalNAc(b1-4)GlcNAc
# Outline: as §1
# GalNAc4S6S(b1-4)GlcNAc = target: GalNAc4S6S(b1-4)GlcNAc
# Outline: as §1
# [2] = target: GlcNAc(a1-4)Gal(b1-4)GlcNAc(b1-3)Gal(b1-4)[Fuc(a1-3)]GlcNAc(b1-3)Gal(b1-4)[Fuc(a1-3)]GlcNAc
# Outline: as §1
# [3] = target: GlcNAc(b1-3)Gal(b1-4)GlcNAc(b1-6)[Gal(b1-3)]GalNAc
# Outline: as §1
# GlcNAc(b1-6)GalNAc = target: GlcNAc(b1-6)GalNAc
# Outline: as §1
# Kdn(a2-6)Gal(b1-4)GlcNAc = target: Kdn(a2-6)Gal(b1-4)GlcNAc
# Outline: as §1
# [4] = target: Man(a1-2)Man(a1-2)Man(a1-6)[Man(a1-3)]Man
# Outline: as §1
# [5] = target: Man(a1-3)[Man(a1-6)]Man(b1-4)GlcNAc(b1-4)[Fuc(a1-6)]GlcNAc
# Outline: as §1
# [6] = target: Neu5Ac(a2-3)Gal(b1-3)GalNAc(b1-4)[Neu5Ac(a2-3)]Gal(b1-4)Glc
# Outline: as §1
# [7] = target: Neu5Ac(a2-3)Gal(b1-3)]Neu5Ac(a2-3)Gal(b1-4)]GlcNAc
# Outline: as §1
# [8] = target: Neu5Ac(a2-3)Gal(b1-4)GlcNAc(b1-2)Man(a1-3)[Neu5Ac(a2-3)Gal(b1-4)GlcNAc(b1-2)Man(a1-6)]Man(b1-4)GlcNAc(b1-4)GlcNAc
# Outline: as §1
# [9] = target: Neu5Ac(a2-3)Gal(b1-4)GlcNAc(b1-3)Gal(b1-4)GlcNAc(b1-6)[Gal(b1-3)]GalNAc
# Outline: as §1
# [10] = target: Neu5Ac(a2-3)Gal(b1-4)GlcNAc(b1-3)Gal(b1-4)[Fuc(a1-3)]GlcNAc
# Outline: as §1
# [11] = target: Neu5Ac(a2-3)Gal(b1-4)GlcNAc(b1-6)[Gal(b1-3)]GalNAc
# Outline: as §1
# [12] = target: Neu5Ac(a2-3)Gal(b1-4)[Fuc(a1-3)]GlcNAc(b1-3)GalNAc
# Outline: as §1
# Neu5Ac(a2-3)GalNAc = target: Neu5Ac(a2-3)GalNAc
# Outline: as §1
# [13] = target: Neu5Ac(a2-6)Gal(b1-4)GlcNAc(b1-2)Man(a1-6)[GlcNAc(b1-2)Man(a1-3)]Man(b1-4)GlcNAc(b1-4)GlcNAc
# Outline: as §1
# [14] = target: Neu5Ac(a2-6)Gal(b1-4)GlcNAc(b1-2)[Neu5Ac(a2-6)Gal(b1-4)GlcNAc(b1-4)]Man(a1-3)[GlcNAc(b1-4)][Neu5Ac(a2-6)Gal(b1-4)GlcNAc(b1-4)Man(a1-6)]Man(b1-4)GlcNAc(b1-4)GlcNAc
# Outline: as §1
# [15] = target: Neu5Ac(a2-6)Gal(b1-4)GlcNAc(b1-3)Gal(b1-4)GlcNAc(b1-6)[Gal(b1-3)]GalNAc
# Outline: as §1
# [16] = target: Neu5Ac(a2-6)Gal(b1-4)GlcNAc(b1-3)[Neu5Ac(a2-6)Gal(b1-4)GlcNAc(b1-6)]GalNAc
# Outline: as §1
# [17] = target: Neu5Ac(a2-6)Gal(b1-4)GlcNAc(b1-6)[Gal(b1-3)]GalNAc
# Outline: as §1
# [18] = target: Neu5Ac(a2-8)Neu5Ac(a2-3)Gal(b1-3)GalNAc(b1-4)[Neu5Ac(a2-3)]Gal(b1-4)Glc
# Outline: as §1
binder,measurement,setting,value
Aap arpt (Staphylococcus epidermidis) (protein) NNEAPQMSSTLQAEEGSNAEAPQSEPTKAEEGGNAEAAQSEPTKAEEGGNAEAPQSEPTKAEEGGNAEAAQSEPTKTEEGSNVKAAQSEPTKAEEGSNAEAPQSEPTKTEEGSNAKAAQSEPTKAEEGGNAEAAQSEPTKTEEGSNAEAPQSEPTKAEEGGYAEAPQSEPTKTEEGGNAEAPNVPTIKA,glycan array binding signal (z-score),[1],-0.809
same,glycan array binding signal (z-score),GalNAc(b1-4)GlcNAc,-0.143
same,glycan array binding signal (z-score),GalNAc4S6S(b1-4)GlcNAc,1.06
same,glycan array binding signal (z-score),[2],2.41
same,glycan array binding signal (z-score),[3],-0.695
same,glycan array binding signal (z-score),GlcNAc(b1-6)GalNAc,3.2
same,glycan array binding signal (z-score),Kdn(a2-6)Gal(b1-4)GlcNAc,2.33
same,glycan array binding signal (z-score),[4],-0.012
same,glycan array binding signal (z-score),[5],1.13
same,glycan array binding signal (z-score),[6],-1.39
same,glycan array binding signal (z-score),[7],2.21
same,glycan array binding signal (z-score),[8],3
same,glycan array binding signal (z-score),[9],-0.491
same,glycan array binding signal (z-score),[10],-0.571
same,glycan array binding signal (z-score),[11],0.944
same,glycan array binding signal (z-score),[12],0.511
same,glycan array binding signal (z-score),Neu5Ac(a2-3)GalNAc,-0.745
same,glycan array binding signal (z-score),[13],2.64
same,glycan array binding signal (z-score),[14],-0.548
same,glycan array binding signal (z-score),[15],0.045
same,glycan array binding signal (z-score),[16],-1.09
same,glycan array binding signal (z-score),[17],0.173
same,glycan array binding signal (z-score),[18],-1.08
